{
  "source": "PubChem BioAssay AID463173",
  "about": "(ICCB-Longwood Screening Facility, Harvard Medical School, 2010)",
  "note": "Hit rate of the full screen: of about 52,000 compounds, about 4,300 (8.3%) were called active. This is one part of a sample in which actives are shown more often than they occur. Values without a mark were called inactive. Cut-off read from the data, not from the text of the source: active = survival mostly below about 52% (no sharp cut-off); inactive = mostly above about 56%.",
  "data": [
    {"tested_on": "DeltatarO mutant", "assay": "S. aureus survival, RN4220 and DeltatarO strains – OD600, teichoic acid synthesis inhibitors, primary screen (AID 463173)", "settings": "S. aureus RN4220 wild type/DeltatarO growth, OD600, 18 h, active compounds read low, screened at 18.75 µg/mL (by protocol)", "values": [
      {"smiles": "CS(=O)(=O)n1nc(-c2ccco2)nc1NCc1ccccc1Cl", "survival": "61%"},
      {"smiles": "Cc1ccc(C(=O)NCc2nnnn2-c2ccc(C)c(C)c2)cc1", "survival": "115%"},
      {"smiles": "CCCCN(CC)CCNC(=O)c1nn(C)c2c1CS(=O)(=O)c1ccccc1-2", "survival": "56%"},
      {"smiles": "c1ccc(N2CCN(N=C3c4ccccc4-c4ccccc43)CC2)nc1", "survival": "18% (active)"},
      {"smiles": "COCCCNC(=O)C1CCN(C(=O)c2cc3sccc3n2Cc2ccc(Cl)cc2)CC1", "survival": "59%"},
      {"smiles": "COc1ccc(N(Cc2cccs2)C(=O)COc2cccc(Cl)c2)cc1", "survival": "42% (active)"},
      {"smiles": "CCOc1cc(CNC(=O)c2ccc(Cn3c(=O)c4cccn4c4cccnc43)cc2)ccc1OC", "survival": "52% (active)"},
      {"smiles": "Cc1cc(C)cc(OC(=O)c2cc(-c3ccc(Cl)cc3)on2)c1", "survival": "94%"},
      {"smiles": "Cc1nc(SCCOc2ccccc2F)[nH]c(=O)c1Cc1ccccc1", "survival": "75%"},
      {"smiles": "c1ccc(C2SCCN2c2ccccc2)cc1", "note": "(stereo not drawn)", "survival": "97%"},
      {"smiles": "COC(=O)c1sccc1S(=O)(=O)N(CC(=O)Nc1cc(C)ccc1C)c1ccc(C)c(C)c1", "survival": "88%"},
      {"smiles": "COC(=O)CC1Oc2ccccc2-n2cc(-c3ccc(Cl)cc3)nc21", "note": "(stereo not drawn)", "survival": "69%"},
      {"smiles": "CC(C)CCNC(=O)CSc1nc2ccccc2nc1Cc1ccccc1", "survival": "82%"},
      {"smiles": "COc1cc(Cl)c(C)cc1NC(=O)c1cn(C2CCCC2)c(=O)c2c1c1ccccc1n2C", "survival": "109%"},
      {"smiles": "COc1ccc(CNC(=O)c2cc3c(=O)[nH]c4ccc(C)cc4c3s2)c(OC)c1", "survival": "44% (active)"},
      {"smiles": "Cc1ccc2c(c1)c1c3n2CCN(C(=O)Cn2c(-c4ccccc4)noc2=O)C3CCC1", "note": "(stereo not drawn)", "survival": "90%"},
      {"smiles": "COc1ccccc1CNC(=O)C1CCN(c2nc3ccc(C)cc3[nH]2)CC1", "survival": "100%"},
      {"smiles": "O=C(Nc1ccc(-c2nc3cc(Cl)ccc3o2)cc1)c1cc2ccccc2o1", "survival": "52%"},
      {"smiles": "COc1ccc(C)cc1Nc1nc(-c2cccc(Cl)c2)c2c(n1)-c1ccccc1OC2", "survival": "68%"},
      {"smiles": "COc1ccccc1NC(=O)c1ccc2c(Cl)c3c(nc2c1)CCCC3", "survival": "15% (active)"},
      {"smiles": "Cc1cc(=O)[nH]c(SCC(=O)OCc2ccccc2)c1C#N", "survival": "102%"},
      {"smiles": "CCOc1ccc(CCNC(=O)Cn2nnc(-c3ccc(OC)c(OC)c3)n2)cc1OCC", "survival": "65%"},
      {"smiles": "CCOc1ccc(OCC)c(NC(=O)c2cc(-c3cccs3)nc3ccccc23)c1", "survival": "85%"},
      {"smiles": "COc1ccccc1CC(=O)Nc1ccc2nc(Nc3cccc(Cl)c3)cc(C)c2c1", "survival": "144%"},
      {"smiles": "COc1ccccc1NC(=O)c1cc2c(C)nn(-c3ccccc3)c2s1", "survival": "0% (active)"},
      {"smiles": "Cc1cc(C)n(-c2nc3ccccc3nc2N2CCN(c3cccc(C(F)(F)F)c3)CC2)n1", "survival": "91%"},
      {"smiles": "CCOC(=O)c1c(C)[nH]c(C)c1S(=O)(=O)NCC(=O)Nc1ccc(CC)cc1", "survival": "96%"},
      {"smiles": "CCS(=O)(=O)NCC(c1ccco1)N1CCN(c2ccc(OC)cc2)CC1", "note": "(stereo not drawn)", "survival": "91%"},
      {"smiles": "COc1ccc(CCN2C(=O)c3[nH]nc(-c4ccccc4O)c3C2c2ccc(OC)cc2)cc1", "note": "(stereo not drawn)", "survival": "29% (active)"},
      {"smiles": "Cc1oc2cc3oc(=O)c(CC(=O)NCc4ccccc4)c(C)c3cc2c1C", "survival": "73%"},
      {"smiles": "CCCN(C(=O)C1CC1)c1nnc(-c2ccc(Cl)cc2)s1", "survival": "79%"},
      {"smiles": "CC1CCN(S(=O)(=O)c2cccc(C(=O)N(C)C3(C)CCS(=O)(=O)C3)c2)CC1", "note": "(stereo not drawn)", "survival": "75%"},
      {"smiles": "Cc1cc(NC(=O)c2ccc(-c3ccc(Cl)cc3)o2)cc(-c2nc3ncccc3o2)c1O", "survival": "88%"},
      {"smiles": "COc1ccccc1C1CC(=O)N(c2cccc(C(F)(F)F)c2)C2=C1C(=O)OC2", "note": "(stereo not drawn)", "survival": "56%"},
      {"smiles": "CCOC(=O)c1nc(Nc2ccc(C(=O)OC(C)C)cc2)c2ccccc2n1", "survival": "68%"},
      {"smiles": "CC(=O)N(Cc1cccnc1)c1nc2c(F)cc(F)cc2s1", "survival": "89%"},
      {"smiles": "CCOC(=O)c1ccc(-c2ccc(/C=C(\\C#N)C(=O)Nc3ccc(OCC)cc3)o2)cc1", "survival": "60%"},
      {"smiles": "CCCCn1cc2c(c1-c1ccccc1Br)c(=O)n(C)c(=O)n2C", "survival": "76%"},
      {"smiles": "COc1ccccc1CCNC(=O)C(=O)NCC(c1cccs1)S(=O)(=O)c1ccccc1", "note": "(stereo not drawn)", "survival": "82%"},
      {"smiles": "COc1ccc(OCC(=O)OCc2cc(=O)n3cc(C)sc3n2)cc1", "survival": "6% (active)"},
      {"smiles": "COc1cccc(NC(=O)CCN2CCN(CCO)CC2)c1", "survival": "158%"},
      {"smiles": "CCOC(=O)c1cc2c(=O)n3ccccc3nc2n(Cc2ccco2)c1=NC(=O)c1c(F)cccc1Cl", "survival": "42%"},
      {"smiles": "COc1ccc(-c2cc(C(F)(F)F)n3nc(C(=O)Nc4cccc(Cl)c4Cl)cc3n2)cc1OC", "survival": "123%"},
      {"smiles": "Cc1ccc2nc(SCc3nc(-c4ccccc4C)no3)[nH]c2c1", "survival": "25% (active)"},
      {"smiles": "O=C(Nc1ccc(Cl)cc1)N1CCC(CN2CCCC2)CC1", "survival": "84%"},
      {"smiles": "Cc1ccc(N2CCN(C(=O)c3ccc4c(Cl)c5c(nc4c3)CCCC5)CC2)c(C)c1", "survival": "88%"},
      {"smiles": "CCN(C(=O)Cn1nc(Cc2ccncc2)c2ccccc2c1=O)c1cccc(Cl)c1", "survival": "83%"},
      {"smiles": "COC(=O)c1cc2sc(C)cc2n1CC(=O)Nc1ccc(C)c(C)c1", "survival": "64%"},
      {"smiles": "CCc1ccc2nc(N(CCN(CC)CC)C(=O)c3ccco3)sc2c1", "survival": "54%"},
      {"smiles": "Cc1ccc(CNC(=O)c2cc(=O)c3cc(C)ccc3o2)cc1", "survival": "42% (active)"},
      {"smiles": "CCc1cccc(C)c1NC(=O)C1CCN(c2nnc(C)c3c(C)n(-c4ccccc4)nc23)CC1", "survival": "77%"},
      {"smiles": "CSc1ccc(NC(=O)C2CCN(c3ncccn3)CC2)cc1", "survival": "110%"},
      {"smiles": "CCOC(=O)N1CCC(NC(=O)c2ccc3c(c2)N(Cc2ccccc2C)C(=O)c2ccccc2S3=O)CC1", "note": "(stereo not drawn)", "survival": "53%"},
      {"smiles": "Cc1ccc(NC(=O)CSc2c3c(nc4ccccc24)CCCC3)cc1F", "survival": "30% (active)"},
      {"smiles": "CCOc1ccc(OC(=O)c2c(-c3ccccc3Cl)noc2C)cc1", "survival": "72%"},
      {"smiles": "CCOc1cccc2sc(N(Cc3cccnc3)C(C)=O)nc12", "survival": "89%"},
      {"smiles": "COc1ccc(N2CCN(C(=O)c3noc4c3CCCCC4)CC2)cc1", "survival": "72%"},
      {"smiles": "CC(C)c1ccc(OCC(=O)Nc2ccc(S(=O)(=O)Nc3ncccn3)cc2)cc1", "survival": "75%"},
      {"smiles": "Cc1cc(C)c2c(=O)cc(C(=O)Nc3ccccc3Cl)oc2c1", "survival": "62%"},
      {"smiles": "COc1ccc(NC(=O)Cn2cnc3c(oc4ccccc43)c2=O)cc1OC", "survival": "79%"},
      {"smiles": "Cc1ccccc1Nc1c(-c2ccco2)nc2c(C)cccn12", "survival": "25% (active)"},
      {"smiles": "CC1CCCCN1CCCNC(=O)Cn1ncc2c([nH]c3ccccc32)c1=O", "note": "(stereo not drawn)", "survival": "124%"},
      {"smiles": "CCOc1ccc(-n2nc(CO)c(C(=O)NCC(C)O)n2)cc1", "note": "(stereo not drawn)", "survival": "39% (active)"}
    ]}
  ]
}
